Laboratory results taken from PubChem BioAssay (NCI).
This is part of a sample that, as a whole, favours compounds with a hit. Of some 83,000 tested, about 20% had one in any assay.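 Values shown are percent growth following 48 h exposure of cells in 96-well plates to a single concentration of compound; below 10 was considered active.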 A number with no mark means an inactive call. Activity calls are given as the source filed them.

Columns and labels:
Experiment in all cases: NCI-60 one-dose screen, 48 h (100 = growth as untreated, 0 = no growth, -100 = all killed)
Conditions in all cases: 10 µM unless noted
[1] = test system: NCI-H23 lung
[2] = test system: NCI-H226 lung
[3] = test system: NCI-H322M lung
[4] = test system: HOP-62 NSCLC
[5] = test system: NCI-H460 lung
[6] = test system: HOP-92 NSCLC
[7] = test system: NCI-H522 lung
[8] = test system: A549/ATCC NSCLC
[9] = test system: 786-0 renal
[10] = test system: COLO 205 colon

Compound | growth [1] | growth [2] | growth [3] | growth [4] | growth [5] | growth [6] | growth [7] | growth [8] | growth [9] | growth [10]
CN1CCOCCN(C)Cc2ccc3ccc(cc3c2)CN(C)CCOCCN(C)Cc2ccc3ccc(cc3c2)C1 | 90.2% | 111% | 99.6% | 91.8% | 59.5% | 85.8% | 110% | 96.3% | 75.8% | 94.6%
Cc1ccc(O)c(NC(=O)c2cccc(Nc3ccnc(C(F)(F)F)c3)c2)c1 | 44.1% | 44.8% | 86.5% | 85.6% | 55.4% | 77.6% | 43.1% |  | 50% | 128%
O=C(Nc1cccnc1Nc1ccc(Cl)cc1)c1cn(Cc2cccc(Oc3ccccc3)c2)nn1 | 63% | 55.9% | 68.7% | 61.1% | 35.2% | 53% | 44.6% | 42.4% | 52.2% | 73.6%
CC12OC(CC(O)C1O)n1c3ccccc3c3c4c(c5c6ccccc6n2c5c31)C(=O)N(CCN1CCCC1)C4=O (stereo unspecified) | 14.3% | 2.49% (active) | 28.5% | 2.4% (active) | -17.3% (active) | 34.1% | -0.973% (active) | 1.98% (active) | 14.5% | 14.4%
ClC(Cl)c1nc(-c2ccccc2)n2nc(-c3ccccc3)cc2n1 | -17.6% (active) | 86.9% | -41.7% (active) | -3.61% (active) | -58.2% (active) | 3.98% (active) | 29.9% | -16.2% (active) | 42.9% | -40.3% (active)
Nc1nc2ccccc2c2c(=O)c3cc(Cl)ccc3sc12 | 87.5% | 92.7% | 91.8% | 89.7% | 86.2% | 81.3% | 93.4% | 93.9% | 98.5% | 114%
Cc1ccc(NC(=O)c2sc3nc(C)c(C(O)c4ccccc4)cc3c2N)cc1 (stereo unspecified) | 26.4% | 57.4% | 56.8% | 31.2% | 2.88% (active) | 58.8% | 7.09% (active) | 22.7% | 40.3% | -15.8% (active)
Cc1[nH]c(C(=O)Nc2ccccc2OC2CCN(CCN3CCOCC3)CC2)c(Cl)c1Cl | 97.6% | 79.6% | 99.9% | 89.9% | 108% | 70.9% | 47.6% | 99% | 57.5% | 102%
O=C(c1cccc(N2CCOCC2)n1)c1c[nH]c2ccccc12 | 92.7% | 82.8% | 97% | 87.6% | 86.7% | 92.8% | 88.3% |  | 98.7% | 107%
O=C1/C(=C/c2ccccn2)SC(=S)N1N1CCOCC1 | 96.7% | 95.1% | 97.5% | 96.6% | 104% | 84.8% | 86.8% | 103% | 103% | 103%
N=C(N)c1ccc(-c2ccc(-c3cc(Cl)cc(Cl)c3)s2)s1 | -49.5% (active) | 90.8% | -44.7% (active) | -28.3% (active) | -33.9% (active) | 50.2% | -70.6% (active) |  | -74.5% (active) | -75.4% (active)
O=c1cc(CNc2cc(F)cc(F)c2)c2ccc(I)cc2[nH]1 | 46.3% | 68.6% | 48.3% | 37.5% | 18.5% | 54% | 15.6% |  | 43.7% | 33.7%
COc1ccc(Cl)cc1Nc1nc(C(F)(F)F)ccc1C(=O)N/N=C/c1ccc([N+](=O)[O-])cc1 | 18% | 13.6% | -1.09% (active) | 11.4% | 0.872% (active) | -47.7% (active) | -8.55% (active) | 6.02% (active) | 8.42% (active) | 9.91% (active)
COc1ccc(N/N=C/c2cn(-c3ccc(C(=O)O)cc3)nc2-c2cc3ccccc3oc2=O)cc1 | 86.7% | 75.3% | 85.2% | 84% | 47.4% | 86.6% | 52.3% | 57.1% | 59% | 84.3%
Nc1cc(C(=O)O)cc(-n2c(O)c(C=C3N=c4ccccc4=N3)sc2=S)c1 | 92.6% | 85.4% | 99.2% | 100% | 98% | 81.6% | 92.7% |  | 102% | 103%
O=C1/C(=C/c2cccc(Br)c2)COc2ccc(O)cc21 | 74.8% | 101% | 97.4% | 86.6% | 92.2% | 46% | 18.9% |  | 50% | 84.5%
C#Cc1cccc(NC(=O)C2CCCCN2C(=O)CCl)c1 (stereo unspecified) | -76.1% [8.25 µM] (active) | -53.4% [8.25 µM] (active) | 65.1% [8.25 µM] | 26.6% [8.25 µM] | 10.9% [8.25 µM] | -54.2% [8.25 µM] (active) | -57% [8.25 µM] (active) | 36.5% [8.25 µM] | -72.9% [8.25 µM] (active) | -52.5% [8.25 µM] (active)
COc1cc(/C=C/c2cn[nH]c2-c2ccc(C)cc2)cc(OC)c1OC | 56.2% | 65.4% | 56.7% | 33.8% | 17.1% | 45.6% | 23.1% |  | 37.1% | 12.6%
CCOC(=O)C#Cc1c(C(=O)OCC)nnn1[C@@H]1O[C@H](COC)[C@@H](OC)[C@H]1OC | 101% | 82.6% | 92.9% | 97.8% | 109% | 68.5% | -58.7% (active) | 95.9% | 84.2% | -54.7% (active)
COc1ccc(C2CC(n3ccnc3)c3cc(OC)c(OC)c(OC)c32)cc1O (stereo unspecified) | 91.5% | 97.4% | 102% | 80.8% | 78.7% | 59.6% | 50.1% | 55.8% | 91.7% | 107%
COCCn1cc(-c2csc(-c3c[nH]c4ccccc34)n2)c2cccnc21 | 42.2% | 60.9% | 61% | 38.2% | 18.8% | 55.5% | -33.6% (active) | 25% | 43.5% | -8.68% (active)
COc1cc2c(c(OC)c1OC)C(=O)CC(c1cccc(C(=O)Nc3ccc(C#N)cc3)c1)O2 (stereo unspecified) | 78.7% | 46.9% | 90.8% | 91.5% | 89.3% | 64.6% | 46.8% |  | 90.4% | 85.8%

Compound | growth [1] | growth [2] | growth [3] | growth [4] | growth [5] | growth [6] | growth [7] | growth [8] | growth [9] | growth [10]
COc1ccc(Nc2ncc(C#N)c(NCCCNC(=O)C3CCC3)n2)cc1 | 67.6% | 49% | 80.8% | 31.4% | 41.7% | 64.3% | 85.1% | 61.2% | 50.4% | 33.3%
COc1ccc(C2[C@@H](Cl)C(=O)N2c2cc(OC)c(OC)c(OC)c2)cc1Cl (stereo partly specified) | 34.9% | 59.8% | 40% | 21% | 5.19% (active) | 33.6% | -28.7% (active) | 14.8% | 5.5% (active) | -50.2% (active)
Cc1cccc(NC(=O)Cn2cc(CN3CCN(c4ccnc5cc(Cl)ccc45)CC3)nn2)c1 | 89.4% | 75.5% | 93.1% | 80.1% | 94% | 56.3% | 80.3% | 94.1% | 101% | 98.6%
Cc1ccc(-c2csc(NC(=O)CSc3nc(N)cc(N)n3)n2)cc1 | 42.7% | 96.3% | 87% | 50.9% | 78.6% | 89.3% | 54.6% |  | 72.2% | 50.8%
C=C1C(=O)O[C@H]2[C@H]1CC/C(COC(=O)/C=C\C(=O)NCc1ccc(Cn3c(=O)sn(CCCCl)c3=O)cc1)=C\CC[C@@]1(C)O[C@@H]21 | 84.1% | 92.9% | 107% | 87.7% | 93.4% | 81.7% | -12% (active) |  | 67.7% | 4.69% (active)
CN1c2ccccc2S(=O)(=O)n2c(SCC(=O)Nc3nc4ccc(F)cc4s3)nnc21 | 97.4% | 113% | 93.1% | 103% | 103% | 84.7% | 72.2% |  | 112% | 114%
CCOC(=O)C/C(=N\Nc1cc(=O)[nH]c2ccc(OC)cc12)C(=O)OCC | 99.4% | 97.6% | 94.9% | 105% | 100% | 87.2% | 109% | 105% | 107% | 114%
CC(C)(C)c1ccc(C(=O)N/N=C/c2ccc(O)cc2O)cc1 | 19.1% | 12.1% | 26.8% | 17.9% | 0.52% (active) | 33.6% | 33.4% | 11.8% | 19.7% | 14.7%
C[C@@H]1NC(=O)[C@H](Cc2ccccc2)N(Cc2cccnc2)C1=O | 101% | 90.4% | 109% | 94.8% | 102% | 84.7% | 95.9% | 94.6% | 90.3% | 105%
COc1cc(/C=C/C(=O)c2cccc(-n3cc(-c4ccc(Cl)cc4)[nH]c3=O)c2)ccc1O | 97.5% | 101% | 92.6% | 130% | 93.7% | 56.9% | 23.4% | 77.3% | 84.3% | 124%
Cc1cccc(-c2nc(C(C)C)sc2-c2ccnc(NCCCNS(=O)(=O)c3ccc(Cl)cc3)c2)c1 | 84.9% | 81.4% | 95.1% | 91.6% | 70.1% | 83.1% | 55.4% |  | 76.3% | 60.8%
CS(=O)/C(C#N)=C\C=C\c1cccc(Cl)c1 (stereo unspecified) | -7.77% (active) | 36.1% | 24.1% | 17.1% | 3.71% (active) | -5.77% (active) | -9.88% (active) |  | 19.2% | -22% (active)
C=CC(CC(c1ccccc1)(c1ccccc1)c1ccccc1)N(CC)CC (stereo unspecified) | 71.7% | 75.7% | 90% | 87.5% | 62.6% | 54.8% | 84.1% |  | 67.8% | 64.5%
CNC(=O)NCC1OC(n2cnc3c(NC(=O)Nc4ccccc4)ncnc32)C2OC(=O)CC12 (stereo unspecified) | 90.2% | 99.2% | 101% | 94.2% | 114% | 71.2% | 106% |  | 98.3% | 110%
COc1cc(O)c2c(=O)c3c(CC=C(C)C)cc(OC)c(O)c3oc2c1 | 41.4% | 78.7% | 38.3% | 25.4% | 12.5% | 80.8% | -12.9% (active) | 35.6% | 36.1% | 112%
COc1cc2c(cc1-c1c(C)noc1C)ncc1nc(CN3CCOCC3)n([C@H](C)COC(F)F)c12 | 45.4% | 58% | 38.5% | 16.6% | 51.9% | 5.85% (active) | -0.0255% (active) | 37.6% | 45.5% | 14.7%
C=C(C)[C@@H]1CC[C@]2(C(=O)N3CCNCC3)CC[C@]3(C)[C@H](CC[C@@H]4[C@@](C)(CCC(=O)N5CCNCC5)[C@H](C(=C)C)CC[C@]43C)[C@@H]12 | 93.2% | 92.7% | 102% | 92.9% | 8.8% (active) | 95.5% | 71.4% | 75.2% | 80.2% | 77.9%
CC1=C(Cl)C(=O)c2cc(C)ccc2C1=O | 100% | 86.3% | 94.4% | 105% | 115% | 88.5% | 93% |  | 102% | 114%
O=c1oc2ccccc2cc1-c1nn(-c2ccccc2)cc1-c1nn[nH]n1 | 101% | 92.8% | 100% | 90.8% |  | 92.2% | 94.6% | 97.7% | 104% | 108%
CC1SC(c2ccccc2O)N(NC(=O)CCC(=O)c2nc3ncccc3[nH]2)C1=O (stereo unspecified) | 86.5% | 80.7% | 93.4% | 87.8% | 103% | 79.2% | 95.5% |  | 90.3% | 110%
Nc1nc(N)c2c(n1)NC(c1cccc(Nc3ccnc4cc(C(F)(F)F)ccc34)c1)CC(c1ccc3c(c1)OCO3)=N2 (stereo unspecified) | 82.4% | 97.7% | 96.2% | 65.7% | 58.8% | 54.4% | 42.2% |  | 72.6% | 66.2%
